Source: PMC5540273 (PLoS ONE, 2017)

Assays:
Details in all cases: concentration: 1 μM, replicates: in singlicate; n = 1
[1] = tested on: AAK1
[2] = tested on: ABL1-nonphosphorylated
[3] = tested on: ABL1-phosphorylated
[4] = tested on: ABL2
[5] = tested on: ACVR1B
[6] = tested on: ACVR1
[7] = tested on: ACVR2A
[8] = tested on: ACVR2B
[9] = tested on: ACVRL1
[10] = tested on: T1, ADCK3
T1 construct: gene CABC1
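Note: KINOMEscan kinase panel screen.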

Compound | %Inh [1] [%] | %Inh [2] [%] | %Inh [3] [%] | %Inh [4] [%] | %Inh [5] [%] | %Inh [6] [%] | %Inh [7] [%] | %Inh [8] [%] | %Inh [9] [%] | %Inh [10] [%]
Cn1cc(-c2[nH]c3cc(NC(=O)[C@H](N)C4CCCCC4)cc4c3c2C=NNC4=O)cn1 | 99.5 | 95.7 | 97.5 | 30 | 3 | 58 | 81 | 44 | 0 | 0
c1ccc(-c2n[nH]cc2Nc2ccnc3ccccc23)nc1 [GW694077] | 82 | 0 | 0 | 0 | 0 | 30 | 0 | 0 | 0 | 3
Cc1ccc(C)c(NC(=O)NC2CCN(c3ccnc(Nc4ccc(F)cc4)n3)C2)c1 (centres unmarked) [GSK1379720] | 6 | 0 | 0 | 7 | 0 | 14 | 0 | 0 | 0 | 0
COc1cccc(-c2ccc3c(NC(=O)C4CC4)n[nH]c3n2)c1 [SB-710903] | 12 | 83 | 76 | 24 | 0 | 18 | 0 | 22 | 0 | 3
O=C(Nc1cccc(-c2nn3ncccc3c2-c2ccnc(Nc3ccccc3)n2)c1)c1c(F)cccc1F [GSK198271] | 17 | 60 | 6 | 42 | 0 | 21 | 0 | 25 | 0 | 3
COc1cc(Nc2nccc(N3CCC(NC(=O)Nc4cccc(C(C)=O)c4)C3)n2)cc(OC)c1OC (centres unmarked) [GSK1379753] | 65 | 0 | 0 | 17 | 0 | 0 | 0 | 100 | 0 | 0
c1ccc(-c2cnc3nccnn23)cc1 [AH20685] | 0 | 0 | 0 | 5 | 0 | 17 | 0 | 0 | 0 | 0
CC(C)c1nc(-c2cccc(NS(=O)(=O)c3c(F)cccc3F)c2F)c(-c2ccnc(Nc3ccc(N4CCOCC4)nc3)n2)s1 [GSK2008607] | 0 | 99.8 | 99.3 | 99.4 | 90.5 | 43 | 0 | 86 | 11 | 100
